“And” between values parts separate entries of the source, which are not always exact repeats. Identical values can stand only once. Records with an inconclusive call do not appear. Where a structure was tested more than once in an assay, its records may differ in their call. The source made the active and inactive calls. Unless noted, the call rests on the fitted dose curve; in most records, active means well fitted curve in the direction sought with a large enough effect in the repeat runs; inconclusive means weak or mixed curves; inactive means no such curve, though single readings can be large; an effect the other way counts as inactive or inconclusive.
Experiments:
[1] = target: Retinoic acid receptor RXR-alpha (Homo sapiens) (UniProt P19793); test: qHTS assay to identify small molecule agonists of the RXR signaling pathway (AID 1159527; calls by dose curve; further: nearly all actives have a fitted effect of over 35% in size; further: potency means the concentration at half of the fitted maximal effect)
Outline: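 Cells plated at 2,000/well, rested 5 hr at 37 C, pin-dosed with DMSO compound solutions, incubated 16 hr, then loaded with B/G FRET substrate for 2 hr at RT before dual-emission fluorescence reading.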

[2] = qHTS assay to identify small molecule antagonists of the retinoid acid receptor (RAR) signaling pathway - cell viability counter screen (AID 1159551); further: nearly all actives have a fitted effect of over 35% in size; further: potency means the concentration at half of the fitted maximal effect
Outline: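 Retinol-stimulated (1 uM final) C3RL4 cells, compound 6 h, 37 C; readout CellTiter-Glo luminescence (ATP) after 30 min RT incubation.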

[3] = target: Luciferin 4-monooxygenase (Photinus pyralis) (UniProt P08659); test: qHTS assay to identify small molecule inhibitors of firefly luciferase (AID 1224835); further: nearly all actives have a fitted effect of over 25% in size; further: potency means the concentration at half of the fitted maximal effect
Outline: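 Inhibition of purified Photinus luciferase is measured by luminescence. Substrate levels (D-luciferin, ATP) sit at their KM values. Each compound is tested in a concentration series.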

[4] = qHTS assay to identify small molecule agonists of the constitutive androstane receptor (CAR) signaling pathway - cell viability counter screen (AID 1224836); further: nearly all actives have a fitted effect of over 45% in size; further: potency means the concentration at half of the fitted maximal effect
Outline: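 Cells were seeded and incubated 4 hrs. Compounds were added across 15 concentrations together with PK11195 at 0.75 uM final. Plates were incubated 23 hrs at 37 C. CellTiter-Fluor was added and fluorescence measured.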

[5] = qHTS assay to identify small molecule antagonists of the constitutive androstane receptor (CAR) signaling pathway - cell viability counter screen (AID 1224837); further: nearly all actives have a fitted effect of over 45% in size; further: potency means the concentration at half of the fitted maximal effect
Outline: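 Counter screen run in HepG2-CYP2B6-hCAR cells: 4 hr settle, compound titration (15 concentrations) with 50 nM CITCO, 23 hr at 37 C/5% CO2, CellTiter-Fluor fluorescence.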

[6] = target: Nuclear receptor subfamily 1 group I member 3 (Homo sapiens) (UniProt Q14994); test: qHTS assay to identify small molecule antagonists of the constitutive androstane receptor (CAR) signaling pathway (AID 1224838);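 further: HepG2 cells stably expressing hCAR with CYP2B6 luciferase reporter stimulated by CITCO; nearly all actives have a fitted effect of over 40% in size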; further: potency means the concentration at half of the fitted maximal effect
Outline: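 Cell line: HepG2 double-stable for hCAR and CYP2B6-2.2kb reporter. Agonist: CITCO, 50 nM final. Compounds: 15 concentrations, 24 h, 37 C. Detection: ONE-Glo luminescence.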

[7] = target: Nuclear receptor subfamily 1 group I member 3 (Homo sapiens) (UniProt Q14994); test: qHTS assay to identify small molecule agonists of the constitutive androstane receptor (CAR) signaling pathway (AID 1224839); further: nearly all actives have a fitted effect of over 15% in size; further: potency means the concentration at half of the fitted maximal effect
Outline: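 Cells were plated and incubated 4 hrs, then dosed with compounds at 15 concentrations. PK11195 was added to 0.75 uM final. After 24 hrs at 37 C, luciferase luminescence was measured.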

[8] = qHTS assay to identify small molecule antagonists of the estrogen related receptor signaling pathway with the pleiotropic PPARgamma coactivator (PGC) from Tox21 10K library - cell viability counter screen (AID 1224840; active means well fitted cell-killing curve with a large enough effect in the repeat runs, not every such curve was filed as active; further: nearly all actives have a fitted effect of over 40% in size; further: potency means the concentration at half of the fitted maximal effect)
Outline: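 Following seeding of 2,000 PGC/ERR cells/well and 6 hours' incubation, test compounds were delivered in DMSO. The plates then sat 17.5 hours at 37 C before a fluorogenic live-cell protease reagent (CellTiter-Fluor) was read after 30 min.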

[9] = qHTS assay to identify small molecule antagonists of the retinoic acid receptor (RAR) signaling pathway (AID 1159552; further: nearly all actives have a fitted effect of over 50% in size; further: potency means the concentration at half of the fitted maximal effect)
Outline: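 Retinol at 1 uM final stimulated RARE-luciferase expression in C3RL4 cells exposed to test compounds for 6 hr at 37 C. Reduced luminescence, read 30 min after detection reagent, indicated pathway antagonism.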

[10] = qHTS assay to identify small molecule agonists of the retinoic acid receptor (RAR) signaling pathway (AID 1159553); further: potency means the concentration at half of the fitted maximal effect
Outline: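 Reporter readout comes from luciferase under RARE control in C3RL4 cells; compound exposure lasts 6 hr at 37 C in 5% CO2, and luminescence is recorded following a 30 min room-temperature incubation with reagent.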

[11] = qHTS assay to identify small molecule agonists of the RXR signaling pathway - cell viability counter screen (AID 1159529); further: nearly all actives have a fitted effect of over 50% in size; further: potency means the concentration at half of the fitted maximal effect
Outline: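 Steps: seed RXR-alpha-UAS-bla HEK 293T cells in assay medium containing 2% charcoal-stripped FBS; incubate 5 hr; add compounds in DMSO; incubate 16 hr at 37 C; after the bla read, add CellTiter-Glo and read luminescence at 30 min.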

[12] = qHTS assay to identify small molecule antagonists of the estrogen related receptor (ERR) signaling pathway from Tox21 library - cell viability counter screen (AID 1224834); further: nearly all actives have a fitted effect of over 30% in size; further: potency means the concentration at half of the fitted maximal effect
Outline: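 After 17.5 h of compound exposure at 37 C, ERR cells are incubated with CellTiter-Fluor for 30 min and fluorescence intensity serves as the viability measure.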

[13] = qHTS assay to identify small molecule antagonists of the estrogen related receptor (ERR) signaling pathway - cell viability counter screen (AID 1224818); further: series mostly up to about 46 µM
Outline: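 After a 6 h pre-incubation, ERR cells were dosed by pin tool with compounds, positive/negative controls or DMSO alone. Following 17.5 h at 37 C and 30 min with CellTiter-Fluor, fluorescence was recorded.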

[14] = qHTS assay to identify small molecule antagonists of the estrogen related receptor (ERR) signaling pathway (AID 1224819;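 further: luminescence from an ERR-driven luciferase reporter measured with One-Glo reagent; series mostly up to about 46 µM; nearly all actives have a fitted effect of over 50% in size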)
Outline: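 Luminescence readout (One-Glo, 30 min, RT) of ERR cell line after 18 h compound exposure at 37 C; cells seeded 2,000/well, pre-incubated 6 h, compounds pinned from DMSO stocks.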

[15] = qHTS assay to identify small molecule agonists of the estrogen related receptor (ERR) signaling pathway (AID 1224820)
Outline: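 ERR reporter cell line (from NTP), 2,000 cells/well, incubated 6 h before compound addition, then 18 h at 37 C. Luminescence measured 30 min after One-Glo reagent at room temperature.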

[16] = tested on: estrogen-related receptor alpha (ERRalpha) with PGC-1alpha coactivator, human; test: qHTS assay to identify small molecule antagonists of the estrogen related receptor signaling pathway with the pleiotropic PPARgamma coactivator (PGC) (AID 1224821; calls by dose curve;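 further: series mostly up to about 46 µM; lower luminescence signal means antagonism of PGC/ERR signalling; nearly all actives have a fitted effect of over 50% in size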)
Outline: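 PGC/ERR reporter cell line, plated 6 h before compound addition, then exposed 18 h at 37 °C. Luciferase activity read by luminescence 30 min after One-Glo addition; decrease indicates antagonism.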

[17] = qHTS assay to identify small molecule antagonists of the estrogen related receptor signaling pathway with the pleiotropic PPARgamma coactivator (PGC) cell viability counter screen (AID 1224822; further: series mostly up to about 46 µM)
Outline: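 PGC/ERR cells were plated at 2,000 per well and allowed 6 h to settle before compound addition. Following 17.5 h at 37 C, CellTiter-Fluor reagent was added and fluorescence was read 30 min later.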

[18] = qHTS assay to identify small molecule antagonists of the estrogen related receptor signaling pathway with the pleiotropic PPARgamma coactivator (PGC) from Tox21 10K library (AID 1224841; call rule not given here; further: potency means the concentration at half of the fitted maximal effect; on activity, negative = inhibition: series mostly up to about 92 µM)
Outline: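 qHTS antagonist format: PGC/ERR cells, 2k/well, compound in DMSO by pin transfer after 6 h attachment, 18 h treatment at 37 C, One-Glo luminescence read at 30 min.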

[19] = qHTS assay to identify small molecule agonists of the estrogen related receptor signaling pathway with the pleiotropic PPARgamma coactivator (PGC) from Tox21 10K library (AID 1224842); further: nearly all actives have a fitted effect of over 15% in size; further: potency means the concentration at half of the fitted maximal effect
Outline: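 Luminescence from One-Glo (30 min, room temperature) measured after PGC/ERR cells had 18 h at 37 C with pinned compound (23 nL in DMSO). Cells had been seeded at 2,000 per well and pre-incubated 6 h.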

[20] = qHTS assay to identify small molecule agonists of the estrogen related receptor signaling pathway with the pleiotropic PPARgamma coactivator (PGC) (AID 1224823)
Outline: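 PGC/ERR reporter cells seeded 6 h, then exposed to compounds (23 nL in DMSO) for 18 h at 37 C. One-Glo luciferase luminescence read after 30 min at room temperature.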
On the % scale 0 is the no-effect control and ±100 the full control effect.

Chain of Luciferin 4-monooxygenase (Photinus pyralis) (P08659 whole entry, looked up): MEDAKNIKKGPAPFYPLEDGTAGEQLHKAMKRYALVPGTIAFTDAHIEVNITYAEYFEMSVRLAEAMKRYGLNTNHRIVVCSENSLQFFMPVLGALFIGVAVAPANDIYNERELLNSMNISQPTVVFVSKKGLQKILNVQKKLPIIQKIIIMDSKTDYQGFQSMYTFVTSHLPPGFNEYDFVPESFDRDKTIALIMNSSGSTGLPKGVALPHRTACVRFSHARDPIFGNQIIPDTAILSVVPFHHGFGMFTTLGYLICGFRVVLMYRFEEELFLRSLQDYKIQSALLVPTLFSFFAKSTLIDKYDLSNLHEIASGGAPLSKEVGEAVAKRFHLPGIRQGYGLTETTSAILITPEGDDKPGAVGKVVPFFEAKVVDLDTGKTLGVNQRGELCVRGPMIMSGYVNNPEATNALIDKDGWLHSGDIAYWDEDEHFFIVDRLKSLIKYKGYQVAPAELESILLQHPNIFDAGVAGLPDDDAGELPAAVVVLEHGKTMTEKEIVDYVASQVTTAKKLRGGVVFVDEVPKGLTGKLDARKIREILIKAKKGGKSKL
Chain of Nuclear receptor subfamily 1 group I member 3 (Homo sapiens) (Q14994 whole entry, looked up): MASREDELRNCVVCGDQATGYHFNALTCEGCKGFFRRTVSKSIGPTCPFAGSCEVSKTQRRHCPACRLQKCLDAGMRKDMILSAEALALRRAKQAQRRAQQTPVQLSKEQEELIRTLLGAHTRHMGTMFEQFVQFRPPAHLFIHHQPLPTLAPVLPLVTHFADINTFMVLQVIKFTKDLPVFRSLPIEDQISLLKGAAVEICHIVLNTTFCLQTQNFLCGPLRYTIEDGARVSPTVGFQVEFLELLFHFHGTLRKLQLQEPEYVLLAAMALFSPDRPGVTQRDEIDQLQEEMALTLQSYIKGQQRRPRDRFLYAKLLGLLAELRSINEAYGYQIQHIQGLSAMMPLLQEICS
Chain of Retinoic acid receptor RXR-alpha (Homo sapiens) (P19793 whole entry, looked up): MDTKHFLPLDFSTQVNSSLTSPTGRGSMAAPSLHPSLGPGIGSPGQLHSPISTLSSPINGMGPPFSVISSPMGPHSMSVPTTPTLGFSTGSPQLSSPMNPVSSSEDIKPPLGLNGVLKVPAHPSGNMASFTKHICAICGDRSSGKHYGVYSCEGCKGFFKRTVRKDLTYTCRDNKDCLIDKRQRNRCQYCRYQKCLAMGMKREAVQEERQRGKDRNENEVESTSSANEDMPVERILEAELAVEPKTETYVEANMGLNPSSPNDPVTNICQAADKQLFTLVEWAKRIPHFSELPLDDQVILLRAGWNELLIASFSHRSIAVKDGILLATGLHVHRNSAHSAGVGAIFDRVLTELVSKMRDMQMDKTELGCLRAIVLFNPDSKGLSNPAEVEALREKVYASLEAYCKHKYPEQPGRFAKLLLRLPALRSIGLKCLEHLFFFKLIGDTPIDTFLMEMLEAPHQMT

CCc1nc(N)nc(N)c1-c1ccc(Cl)cc1
active: Potency [6] 1.75 µM and 3.06 µM
inactive: Potency [1] | Potency [2] | Potency [3] | Potency [4] | Potency [5] | Potency [7] | Potency [8]

Nc1ccc2c(c1)CN1C(=O)c3ccccc3C1=N2
active: Potency [2] 14.6 µM | Potency [10] 0.366 µM | Potency [3] 213 nM | Potency [7] 0.184 µM
inactive: activity, negative = inhibition [9] -41% [at 19 µM] | activity, negative = inhibition [6] -44.6% [at 19 µM]

CN1[C@@H]2CC(OC(=O)[C@H](CO)c3ccccc3)C[C@H]1[C@@H]1O[C@@H]12 (stereo not given in full)
inactive: Potency [11] | Potency [2] | Potency [12] | Potency [3] | Potency [4] | Potency [5] | Potency [6] | Potency [7] | Potency [8]

F[B-](F)(F)F
inactive: Potency [1] | Potency [11] | Potency [2] | Potency [3] | Potency [4] | Potency [5] | Potency [8]

O=C1OC2(c3ccccc31)c1cc(Br)c(O)c(Br)c1Oc1c2cc(Br)c(O)c1Br
inactive: Potency [11] | Potency [2] | Potency [9] | Potency [10] | Potency [6] | Potency [7]
active: Potency [12] 11 µM and 25 µM and 26.6 µM | Potency [3] 28.7 µM and 36.6 µM | Potency [5] 7.81 µM and 25 µM

CN[C@H]1CC[C@@H](c2ccc(Cl)c(Cl)c2)c2ccccc21
active: Potency [9] 26.6 µM | Potency [12] 29.8 µM | Potency [8] 26.6 µM
inactive: Potency [2] | outcome [13] | Potency [14] | outcome [15] | outcome [16] | Potency [17] | Potency [3] | Potency [4] | Potency [5] | Potency [6] | Potency [7] | Potency [18]

CCCCCCCCCCCC[N+](C)(C)Cc1ccccc1
active: Potency [11] 6.78 µM and 8.43 µM and 1.69 µM | Potency [2] 60 µM and 74.5 µM | Potency [12] 60 µM and 66.4 µM and 23.7 µM | Potency [4] 47.6 µM and 59.2 µM and 29.8 µM | Potency [5] 47.6 µM and 23.7 µM | Potency [6] 83.6 µM and 29.8 µM | Potency [8] 60 µM and 41.9 µM
inactive: Potency [3] | Potency [7]

COc1ccc2cc(S(=O)(=O)N[C@H](CC(=O)N[C@H](Cc3ccc(CN4[C@H](C)CCC[C@@H]4C)cc3)C(=O)N(C)C(C)C)c3ccc4c(c3)OCO4)ccc2c1
active: Potency [11] 2.32 µM | Potency [9] 51.6 µM | Potency [12] 51.6 µM | Potency [4] 23 µM | Potency [5] 25.8 µM | Potency [6] 41 µM | Potency [8] 29 µM
inactive: Potency [10] | Potency [3] | Potency [7] | Potency [19]

O=C(Nc1ncc([N+](=O)[O-])s1)c1cccs1
active: Potency [11] 6.01 µM | Potency [2] 23.7 µM | Potency [10] 1.06 µM | Potency [3] 3090 nM | Potency [7] 1.33 µM | Potency [19] 0.841 µM
inactive: Potency [9] | Potency [6] | Potency [8] | Potency [18]

COc1ccc2c(c1)c(CC(=O)O)c(C)n2C(=O)c1ccc(Cl)cc1
inactive: Potency [11] | Potency [2] | Potency [9] | Potency [10] | outcome [13] | Potency [14] | outcome [15] | outcome [16] | Potency [17] | outcome [20] | Potency [12] | Potency [3] | Potency [4] | Potency [5] | Potency [6] | Potency [7] | Potency [8] | Potency [19]
30.8 µM (active) and inactive: Potency [18]

C/C=C/C=C/C(=O)O
inactive: Potency [11] | Potency [2] | Potency [4] | Potency [5] | Potency [6] | Potency [7] | Potency [8]
inactive and 49 µM (active): Potency [1]

O=CC(=O)c1ccccc1
inactive: Potency [11] | Potency [9] | Potency [10] | Potency [3] | Potency [4] | Potency [5] | Potency [7] | Potency [8] | Potency [18]
active: Potency [6] 68.7 µM

O=C1c2c(O)cccc2Cc2cccc(O)c21
inactive: Potency [1] | Potency [11] | Potency [2] | Potency [3] | Potency [4] | Potency [5] | Potency [8]

CCCCC(CC)C(=O)O (stereo not given)
inactive: Potency [1] | Potency [11] | Potency [2] | Potency [3] | Potency [4] | Potency [5] | Potency [8]
